Screening results: PubChem, National Center for Advancing Translational Sciences (NCATS)
JMJD2A Tudor – blocks the human JMJD2A Tudor domain. Potency, µM (doses to about 114 µM), without a hit: top-dose activity change, negative = inhibition, actives largely listed as inhibitors. AlphaScreen JMJD2A-Tudor / H3K4me3 peptide binding. AID 504339. O75164. 390,000 tested, 4.4% active; further: on the % scale 0 is the no-effect control and ±100 the full control effect; nearly all actives have a fitted effect of over 50% in size
Target sequence (O75164 whole entry, looked up, the tested form may be a part): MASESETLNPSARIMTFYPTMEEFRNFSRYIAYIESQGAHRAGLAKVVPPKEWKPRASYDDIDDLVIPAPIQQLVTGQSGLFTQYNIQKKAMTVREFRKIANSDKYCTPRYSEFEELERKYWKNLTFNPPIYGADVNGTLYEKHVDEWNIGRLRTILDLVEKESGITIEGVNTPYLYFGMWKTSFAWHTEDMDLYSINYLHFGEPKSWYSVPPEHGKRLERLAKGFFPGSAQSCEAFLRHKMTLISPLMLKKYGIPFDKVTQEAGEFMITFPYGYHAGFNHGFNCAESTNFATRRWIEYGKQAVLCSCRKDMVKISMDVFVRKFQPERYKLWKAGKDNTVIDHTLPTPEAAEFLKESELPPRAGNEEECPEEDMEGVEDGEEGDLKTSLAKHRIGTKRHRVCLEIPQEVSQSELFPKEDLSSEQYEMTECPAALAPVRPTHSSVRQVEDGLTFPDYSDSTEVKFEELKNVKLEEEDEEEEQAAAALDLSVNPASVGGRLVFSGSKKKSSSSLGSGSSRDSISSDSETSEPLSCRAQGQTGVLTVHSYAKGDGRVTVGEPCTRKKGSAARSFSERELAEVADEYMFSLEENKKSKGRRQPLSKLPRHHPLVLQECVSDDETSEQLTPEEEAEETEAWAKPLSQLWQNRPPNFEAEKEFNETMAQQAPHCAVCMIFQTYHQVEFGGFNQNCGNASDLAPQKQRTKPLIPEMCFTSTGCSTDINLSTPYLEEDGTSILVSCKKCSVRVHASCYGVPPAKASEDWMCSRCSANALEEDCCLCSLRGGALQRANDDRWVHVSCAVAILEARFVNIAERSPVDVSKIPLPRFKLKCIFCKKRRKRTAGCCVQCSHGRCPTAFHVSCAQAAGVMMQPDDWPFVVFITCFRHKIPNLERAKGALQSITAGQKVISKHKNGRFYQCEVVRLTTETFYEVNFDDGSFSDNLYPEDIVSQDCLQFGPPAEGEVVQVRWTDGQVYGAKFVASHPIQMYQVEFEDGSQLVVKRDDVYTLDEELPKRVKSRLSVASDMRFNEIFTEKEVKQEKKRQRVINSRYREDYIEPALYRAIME
HP1b binding inh – inhibitors of HP1-beta chromodomain binding to methylated histone tails; 390,000 tested, 0.56% active; AlphaScreen HP1-beta / biotin-H3K9me3 peptide binding; P83916; Potency, µM (series often up to 114 µM), without a hit: top-dose activity change, negative = inhibition, usual class: inhibitors; further: nearly all actives have a fitted effect of over 70% in size
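HP1-beta protein (50 nM final) preincubated 30 min at room temperature with biotinylated H3(1-18)K9me3 peptide (50 nM) in PBS pH 7.4, 0.01% Tween-20, then compound added for 30 min. AlphaScreen streptavidin donor/nickel chelate acceptor beads (10 ug/mL final), 30 min dark, luminescence read.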
BAZ2B inh – BAZ2B (human) inhibition. 360,000 tested, 4.4% active. AlphaScreen BAZ2B-H3K14Ac peptide displacement. Potency, µM (series often up to 114 µM), for the others: top-dose activity change, negative = inhibition, actives largely listed as inhibitors. AID 504333; further: on the % scale 0 is the no-effect control and ±100 the full control effect; nearly all actives have a fitted effect of over 60% in size
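AlphaScreen displacement of biotin-H3(5-23)K14Ac peptide (50 nM final) from BAZ2B (50 nM final) in PBS pH 7.4, 0.01% Tween-20; complex preformed 30 min RT, then compounds (top 110 uM) 30 min RT, beads 20 min dark.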
G9a block – blocks human histone lysine methyltransferase G9a; Q96KQ7; 350,000 tested, 8.8% active; Potency, µM (series often up to 102 µM), for the others: at the top dose activity, negative = inhibition, most hits filed as inhibitors; G9a H3K9 monomethylation, AlphaScreen, 2 h; AID 504332; further: on the % scale 0 is the no-effect control and ±100 the full control effect; nearly all actives have a fitted effect of over 75% in size
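Step 1: enzyme (final 20 nM) with compound, 15 min RT. Step 2: substrate peptide 500 nM and SAM 20 uM, 2 h RT. Step 3: anti-H3K9me1 antibody and AlphaScreen beads, 10 min, then plate read.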
GLS inh – blocks human kidney-isoform glutaminase activity; O94925; GLS enzymatic activity, qHTS titration; Potency, µM (top dose mostly 45.5 µM), without a hit: at the top dose activity change, negative = inhibition, usual class: inhibitors; 410,000 tested, 0.21% active; AID 624170; further: on the % scale 0 is the no-effect control and ±100 the full control effect
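Two-point fluorescence kinetic (t0, 30 min RT) for hKGA; glutamate detected via glutamate oxidase–HRP–Amplex Red. Substrate: 1 mM L-glutamine solution; buffer 45 mM KH2PO4, pH 8.2.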
* hit, by the source's call; ! = not confirmed by another sample; [ ] = dose if it differs, or a comment. Sampled rows, rich in hits. Any-hit rate of the full collection: about 10%. The call rests on the fitted dose curve; in most records, active means well fitted curve in the direction sought with a large enough effect; inconclusive means small, poorly fitted or top-dose-only effect, or another doubt; inactive means no such curve, though single readings can be large; an effect the other way counts as inactive or inconclusive. Potency means the concentration at half of the fitted maximal effect.

Results for O=C(O)CCCCCNc1nc(=S)[nH]c2ccccc12 ?
JMJD2A Tudor: 22µM*; HP1b binding inh: 5%; BAZ2B inh: inconclusive; G9a block: inconclusive; GLS inh: 1%

Results for COc1ccccc1NC(=O)C1=C(C)NC(=O)NC1c1ccco1 (stereo not given) ?
JMJD2A Tudor: -9%; HP1b binding inh: 29%; BAZ2B inh: -5%; G9a block: -4%; GLS inh: -2%

What do the screens show for `O=C1c2ccccc2C(O)N1Cc1ccc2c(c1)OCO2` (stereo not given)?
JMJD2A Tudor: -13%; HP1b binding inh: 22%; BAZ2B inh: 5%; G9a block: inconclusive; GLS inh: -2%

Results for O=C(CCS(=O)(=O)c1nc(-c2cccs2)cc(C(F)(F)F)n1)Nc1ccc(OC(F)(F)F)cc1 ?
JMJD2A Tudor: -8%; HP1b binding inh: 23%; BAZ2B inh: 11%; G9a block: -4%[59 µM]; GLS inh: 6%

How did CC(=O)Oc1ccc2c(=O)c(Oc3ccccc3)coc2c1OC(C)=O do in these assays?
JMJD2A Tudor: inconclusive; HP1b binding inh: -12%; BAZ2B inh: 50µM*; G9a block: 8.9µM*; GLS inh: 26%

What do the screens show for `CCc1ccc(NC(=O)CSc2nc(-c3ccc(C)cc3)nc3c2Cc2c(CO)cnc(C)c2O3)cc1`?
JMJD2A Tudor: -24%; HP1b binding inh: 43%; BAZ2B inh: 50µM*; G9a block: 10%[12.7 µM]; GLS inh: -22%

Results for CCCCn1c(-c2cccs2)nc2nc3ccccc3nc21 ?
JMJD2A Tudor: 59%; HP1b binding inh: 86%; BAZ2B inh: 25%[57.1 µM]; G9a block: 111%; GLS inh: -1%

How did CC1=Nn2c(nnc2-c2ccccn2)SC1 do in these assays?
JMJD2A Tudor: 22µM*; HP1b binding inh: 32%; BAZ2B inh: 50µM*; G9a block: -21%[12.7 µM]; GLS inh: -2%

What do the screens show for `COc1ccc(-c2cc(C(F)(F)F)n3nc(C(=O)NCc4ccco4)cc3n2)cc1`?
JMJD2A Tudor: 6%; HP1b binding inh: 25%; BAZ2B inh: 4%; G9a block: -1%[59 µM]; GLS inh: 3%

Results for CCCCCCCC(=O)N/N=C/c1cccnc1 ?
JMJD2A Tudor: -14%; HP1b binding inh: 29%; BAZ2B inh: 5%; G9a block: -6%; GLS inh: -4%

Results for Cc1ccc(C)c(NC(=S)c2ccccn2)c1 ?
JMJD2A Tudor: 79µM*; HP1b binding inh: 6.3µM*; BAZ2B inh: 20µM*; G9a block: inconclusive; GLS inh: 11%

What do the screens show for `CCCOc1ccccc1-c1nc2n[nH]nc2c(=O)[nH]1`?
JMJD2A Tudor: -1%; HP1b binding inh: 41%; G9a block: 14µM*!; GLS inh: 14%

How did FC(F)Sc1ccc(N=C2NN=C(c3ccc4c(c3)OCCO4)CS2)cc1 do in these assays?
JMJD2A Tudor: -23%; HP1b binding inh: inconclusive; BAZ2B inh: -7%

How did Cc1nn(-c2ccccc2)c(N)c1N=Nc1cccnc1 do in these assays?
JMJD2A Tudor: inconclusive; HP1b binding inh: 7%; BAZ2B inh: -36%; G9a block: inconclusive; GLS inh: 12%

How did COc1ccc(Cc2ccccc2C(=O)O)cc1 do in these assays?
JMJD2A Tudor: -10%; HP1b binding inh: 9%[57 µM]; GLS inh: 8%

What do the screens show for `Cc1onc(-c2c(Cl)cccc2Cl)c1NC(=O)NNc1ccccc1`?
JMJD2A Tudor: -16%; HP1b binding inh: 63%; BAZ2B inh: -15%; G9a block: 40µM*; GLS inh: 0%

How did O=C(O)CCNC(=O)/C(=C/C=C/c1ccccc1)NC(=O)c1ccccc1 do in these assays?
JMJD2A Tudor: -18%; HP1b binding inh: 19%; BAZ2B inh: -3%; G9a block: 40µM*; GLS inh: -2%

Results for CCc1cc(C)cc(OCCNC(=O)c2cncc(Br)c2)c1 ?
JMJD2A Tudor: -5%; HP1b binding inh: 25%; BAZ2B inh: 3%; G9a block: -14%; GLS inh: -10%

Results for COc1cccc(CNCc2cccnc2)c1OCc1ccccc1 ?
JMJD2A Tudor: 3%; HP1b binding inh: 21%; BAZ2B inh: inconclusive; G9a block: 79µM*; GLS inh: -5%

Results for O=C(Nc1cccc(Oc2ccc(C(=O)O)c(C(=O)O)c2)c1)c1ccc(-c2ccccc2)cc1 ?
JMJD2A Tudor: -14%[11.4 µM]; HP1b binding inh: inconclusive; BAZ2B inh: 50µM*; GLS inh: inconclusive

What do the screens show for `CCOc1ccc(N(C)c2ccc(/C=C3/SC(=S)NC3=O)cc2)cc1`?
JMJD2A Tudor: 3.5µM*; HP1b binding inh: inconclusive; BAZ2B inh: 50µM*; GLS inh: 17%

What do the screens show for `S=C(NCc1ccc2c(c1)OCO2)NC1CC1`?
JMJD2A Tudor: -16%[57.1 µM]; HP1b binding inh: 34%; BAZ2B inh: -17%; G9a block: -24%; GLS inh: -8%

How did CC(=O)NCC(=O)OCC(=O)c1ccc(Cl)cc1 do in these assays?
JMJD2A Tudor: -5%; HP1b binding inh: 22%; BAZ2B inh: -19%; GLS inh: 4%

What do the screens show for `O=C(COc1ccc2ccccc2c1Br)Nc1ncn[nH]1`?
JMJD2A Tudor: -15%; HP1b binding inh: 4%; BAZ2B inh: -1%; G9a block: 15%; GLS inh: -2%

How did Cc1ccc(CN(C)C(=O)c2ccc(S(=O)(=O)N3CCCCCC3)cc2)o1 do in these assays?
JMJD2A Tudor: -30%; HP1b binding inh: 6%; BAZ2B inh: -37%; G9a block: -13%[0.501 µM]; GLS inh: -13%

Results for CC(C)Cn1c(C23CC4CC(CC(C4)C2)C3)n[nH]c1=S ?
JMJD2A Tudor: 56µM*; HP1b binding inh: 23%; BAZ2B inh: inconclusive; G9a block: 3.2µM*; GLS inh: inconclusive

Results for Fc1ccc(N/N=C2/CCSc3sccc32)c(F)c1 ?
JMJD2A Tudor: inconclusive; HP1b binding inh: -35%; BAZ2B inh: -15%; GLS inh: -18%

Results for COc1ccc(N=Nc2ccc(N)nc2N)cc1 ?
JMJD2A Tudor: 40µM*; HP1b binding inh: inconclusive; BAZ2B inh: 40µM*; G9a block: 28µM*; GLS inh: 15%
